# Results filed as inconclusive are left out. The source made the active and inactive calls. Calls follow the shape of the full dose curve.
# Experiment: qHTS assay for small molecule agonists of the antioxidant response element (ARE) signaling pathway - cell viability counter screen (AID 743203); also: nearly all actives have a fitted effect of over 55% in size
# Settings: ARE-bla HepG2 viability, CellTiter-Glo luminescence, 16 h; series mostly up to 73.3 µM
# Excerpt: National Center for Advancing Translational Sciences [NCATS]
# NIH Chemical Genomics Center [NCGC]
# U.S. Environmental Protection Agency [EPA]
# National Institutes of Environmental Health Sciences [NIEHS]
# National Toxicology Program [NTP]
# U.S. Food and Drug Administration [FDA]
# Oxidative stress has been implicated in the pathogenesis of a variety of diseases ranging from cancer to neurodegeneration. The antioxidant response element (ARE) signaling pathway plays an important role in the amelioration of oxidative stress. The CellSensor ARE-bla HepG2 cell line (Invitrogen) can be used for analyzing the Nrf2/antioxidant response signaling pathway. Nrf2 (NF-E2-related factor 2) and Nrf1 are transcription factors that bind to AREs and activate these genes. The CellSensor ARE-bla Hep G2 cell line contains a beta-lactamase reporter gene under control of the Antioxidant Response Element (ARE) stably integrated into HepG2 cells. The activation of the report gene under culture conditions can be detected by fluorescence intensity. This cell line has been used to screen the Tox21 10K compound library to identify agonists that induce oxidative stress. The cytotoxicity of the Tox21 compound library against the ARE-bla cell line was tested in parallel by measuring the cell viability using CellTiter-Glo assay (Promega, Madison, WI) in the same wells.
# Tox21 Assay Protocol Summary:
# ARE-bla HepG2 cells were dispensed at 2,000 cells/5 ul/well in 1536-well white wall/solid bottom plates using a Multidrop Combi (ThermoFisher Scientific, Waltham, MA) dispenser. After the assay plates were incubated at 37C/5% CO2 for 5 hrs, 23 nL of compounds dissolved in DMSO, positive controls or DMSO only was transferred to the assay plate by a pintool work station (Kalypsys, San Diego, CA). The plates were incubated at 37C/5% CO2 for 16 hrs, followed by addition of 4 ul/well of CellTiter-Glo reagent into the assay plates using a Flying Reagent Dispenser (Aurora Discovery, San Diego, CA). After 30 min incubation at room temperature, the luminescence intensity in the assay plates was measured using a ViewLux (PerkinElmer, Shelton, CT) plate reader.
# % is scaled to controls: 0 for no effect and ±100 for the full control effect.
Structure (SMILES),outcome,"viability change, negative = cytotoxic"
CC(C)NC(=O)c1ccc(C=O)cc1,inactive,
Fc1ccccc1,inactive,
COc1cc2c(cc1OC)C(=O)C(CC1CCN(Cc3ccccc3)CC1)C2 (stereo not given),inactive,
C=Cc1ccc(C(C)(C)C)cc1,inactive,
Cc1ccccc1C(N)=O,inactive,
CC(C)Nc1ccccc1,inactive,
CC12CCC(C1)C(C)(C)C2O (stereo not given),inactive,
O=C(O)c1cc2ccccc2nc1C(=O)O,inactive,
C[C@]12CCC(=O)C=C1CC[C@H]1[C@@H]3CC[C@](O)(C(=O)CO)[C@@]3(C)C[C@H](O)[C@@]12F,inactive,
CN1CCOC(c2ccccc2)c2ccccc2C1 (stereo not given),inactive,
CC(C)CO,inactive,
COP(=O)(O)OP(=O)(O)OC,inactive,
O=C[O][Al]([O]C=O)[O]C=O,inactive,
O=Cc1ccccc1Cl,inactive,
CN(C)CCOC(=O)C(c1ccccc1)C1(O)CCCC1 (stereo not given),inactive,
Cn1c(=O)c2c(ncn2CCO)n(C)c1=O,inactive,
C=CC/C=C/C,inactive,
Cc1ccc(C)c([N+](=O)[O-])c1,inactive,
N[C@@H](Cc1ccc(O)cc1)C(=O)O,,19.5% [at 8.36 µM] (inactive)
OC1OCCOC1O (stereo not given),inactive,

Structure (SMILES),outcome,"viability change, negative = cytotoxic"
CO[Si](CCCn1c(=O)n(CCC[Si](OC)(OC)OC)c(=O)n(CCC[Si](OC)(OC)OC)c1=O)(OC)OC,inactive,
CC(C)OC(=O)CCC(=O)OC(C)C,inactive,
Cc1cc(-c2ccccc2)nnc1NCCN1CCOCC1,inactive,
Cc1ccc(C(C)NC(=O)[C@@H](NC(=O)OC(C)C)C(C)C)cc1 (stereo not given in full),inactive,
CCCCCCCCCCCCCCC(=O)NC(CO)CCCCCCCCCCCCCC (stereo not given),inactive,
O=C1OCCO1,inactive,
ONc1ccccc1,inactive,
CC(O)COC(C)(C)C (stereo not given),inactive,
CC1OCCC1=O (stereo not given),inactive,
CC(=O)O[C@@H]1CC2CCC1(C)C2(C)C (stereo not given in full),inactive,
CCCCOC(=O)C(C)O (stereo not given),inactive,
COc1nc(N)nc2nc[nH]c12,inactive,
CC(=O)O[Si](C)(OC(C)=O)OC(C)=O,inactive,
O=C(CCCCC(=O)Nc1c(I)cc(I)c(C(=O)O)c1I)Nc1c(I)cc(I)c(C(=O)O)c1I,inactive,
CCn1cc(C(=O)O)c(=O)c2cnc(N3CCCC3)nc21,,0.125% [at 8.36 µM] (inactive)
COc1cc(OC)nc(O[C@H](C(=O)O)C(OC)(c2ccccc2)c2ccccc2)n1,inactive,
CN(C)CC/C=C1/c2ccccc2COc2ccc(CC(=O)O)cc21,inactive,
COc1ccc2c(c1)c1c3n2CCN(C)C3=NCC1,inactive,
O=C(O)CCCCCC(=O)O,inactive,
CCCCCCCCCCCCCCCCCCOCCO,inactive,
